# Assay outcomes (PubChem BioAssay)
# Compounds with a hit are over-represented: about 3.4% of the library has one in this group of screens.
# Shn3 3UTR inh – reduces Shn3 3'UTR luciferase signal in osteoblasts | Clone20 osteoblast Shn3 3'UTR firefly luciferase, 24 h | inhibition, % at 12.5 µM | 360,000 compounds, 0.52% hits | AID 588674;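 active = mean inhibition of at least 75% with every replicate also reaching 75%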;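 note: 0% = median of neutral control wells and 100% = pilot-screen positive control compound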
# MITF TRPM1 inh – reduces MITF-dependent TRPM1 promoter luciferase signal | SK-MEL-5 TRPM1 promoter luciferase, 24 h | inhibition, % at 12.5 µM | 330,000 compounds, 0.83% hits;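 active = mean inhibition across replicates of 60% or more, whatever share of single replicates reaches that level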
# TWEAK-Fn14 inh – blocks TWEAK-Fn14 interaction in a reporter cell assay; TWEAK-stimulated Fn14 reporter cells, luciferase luminescence, 8 h; inhibition, % at 10 µM; 360,000 compounds, 2% hits; AID 1159606; in the data active = inhibition above about 50%
# TROY NFkB inh – TROY signaling inhibition; Q293 LMP1-TROYcd NF-kB luciferase reporter, 4 h; inhibition, % at 10 µM; 360,000 compounds, 0.98% hits; AID 1347056;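 active = compounds whose plate-normalised and pattern-corrected inhibition of the luciferase reporter signal at the single screening dose is 50% or more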
# HIF-2a inh – HIF-2a inhibition. 786-0 RCC cells HIF-2a reporter, luciferase luminescence, overnight. inhibition, % at 18.8 µM. 360,000 compounds, 0.72% hits;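 active = inhibition of the luminescence signal of 40% or more relative to plate controls, in a single-dose primary screen at 18.75 µM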
# LMP1 NFkB inh – inhibitors of Epstein-Barr LMP1-induced NF-kappaB reporter; inhibition, % at 12.5 µM; AID 504558; 350,000 compounds, 0.69% hits; LMP1-induced NF-kappaB luciferase reporter cells, luminescence; in the data active = inhibition above about 41%;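 note: 0% = neutral control wells and 100% = reference inhibitor control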
# The depositor's hits bear a star; . = no result shown.
SMILES,Shn3 3UTR inh,MITF TRPM1 inh,TWEAK-Fn14 inh,TROY NFkB inh,HIF-2a inh,LMP1 NFkB inh
CCN(C(=O)COC(=O)CNC(=O)c1ccc(Cl)cc1Cl)c1c(N)n(Cc2ccccc2)c(=O)[nH]c1=O,-4,-5,-9,-28,9,4
COc1ccc(NC(=O)CN2C(=O)NC(c3ccccc3)(c3ccccc3)C2=O)cc1OC,6,-12,6,-1,11,-10
Cn1cc(S(=O)(=O)N2CCN(C(=O)c3ccco3)CC2)c(=O)n(C)c1=O,17,-19,6,-5,16,88*
CCOc1ccc2nc(N(CCCN(C)C)C(=O)c3ccc(S(=O)(=O)N4CCc5ccccc5C4)cc3)sc2c1,26,74*,-13,-5,12,5
Cc1ccc(C2=NOC(=O)/C2=C\C=C\c2ccccc2)cc1,95*,96*,-22,34,24,13
O=C(NCCOc1ccccc1)C1CCC(=O)N(CCCN2CCCC2=O)C1 (stereo not drawn),-6,-11,4,9,-3,-4
CCOc1ccc(-c2ccc(SCC(=O)Nc3nnc(CC)s3)nn2)cc1,-29,-69,12,-55,-176,2
Cc1nc(SCC(=O)Nc2cccnc2Cl)nc(C)c1C,23,6,10,-9,13,3
Cc1ccc(S(=O)(=O)Nc2c(C(=O)O)[nH]c3ccccc23)c(C)c1,2,14,-3,-20,-8,-18
O=C1C=C(N2CCCCC2)c2ccccc2C1=O,46,.,14,-1,46*,.
Cc1[nH]nc(S(=O)CC(=O)O)c1[N+](=O)[O-] (stereo not drawn),-15,-9,61*,88*,24,-4
CC(=NNc1nc2ccccc2o1)c1ncccn1,84,40,103*,15,-186,58*
COCCCn1c(-c2ccc(S(=O)(=O)N3CCOCC3)cc2)csc1=Nc1ccccc1,91*,29,71*,29,12,28
COc1cc(/C=N/n2c(-c3ccc4c(c3)NC(=O)CO4)csc2=Nc2cccc(C)c2)ccc1O,19,16,65*,12,-30,-6
Cc1ccc(NC(=S)NC(=O)c2ccc(F)cc2)cc1S(=O)(=O)Nc1cccc(Cl)c1,29,12,68*,50*,9,14
CCCNC(=O)C1(C)CCCN(C(=O)c2ccccc2OC)C1 (stereo not drawn),1,.,-3,9,-1,.
CN1OC[C@@H]2CN[C@H](c3ccc(-c4ccc(C#N)cc4)cc3)C[C@@H]21,-86,.,8,39,-174,-26
COc1ccc(C(=O)NCC(=O)Nc2ccccc2)cc1OC,-7,-3,59*,.,-2,-1
CCCCn1c(N)c(N(CC(C)C)C(=O)CSc2nn(-c3ccc(F)cc3)c(=S)s2)c(=O)[nH]c1=O,19,12,11,-11,27,1
CCOc1ccc(NS(=O)(=O)c2ccc(SC)cc2)cc1,16,-12,81*,.,-5,8
OCc1cccc[n+]1Cc1ccccc1,12,-6,-1,60*,21,3
CN(C)CCN(C)C1CN(Cc2ccc(F)cc2)S(=O)(=O)C1 (stereo not drawn),-10,.,-22,11,2,.
CCCN1CCc2c(sc(NC(=O)c3ccc(S(=O)(=O)N4CCCC4)cc3)c2C(N)=O)C1,12,14,-4,-25,21,-4
CCOc1cc(-c2nc(C)c(C(C)=O)n2O)ccc1OCC(=O)Nc1ccccc1,-9,-1,25,1,6,5
CCCCCc1cc(=O)oc2c(C(CCN(CC)CC)c3ccc(OC)cc3)c(OC)cc(OC)c12 (stereo not drawn),-15,81*,-12,15,19,-3
CC(=O)c1ccc(OCc2cc(C(=O)N(C)CC3COc4ccccc4O3)no2)cc1 (stereo not drawn),-23,.,-7,1,-157,-9
CCc1cc(-c2[nH]ncc2-c2ccc3c(c2)OCO3)c(O)cc1O,35,10,92*,68*,21,10
CCOC(=O)c1ccccc1NC(=O)COC(=O)C1CCN(S(=O)(=O)c2ccccc2C(=O)OC)CC1,-15,-10,-10,-2,4,0
CCC(Oc1ccccc1)C(=O)NC1CCSC1=O (stereo not drawn),-6,0,-4,-3,12,66*
Cc1cnc(NC(=O)c2ccc(OCC3CCCO3)cc2)s1 (stereo not drawn),26,26,85*,43,19,47*
